Compound activity (PubChem BioAssay)
DAX1 inh-1 = DAX1 (NR0B1) inhibition, primary screen; actives 1.1% (n = 370,000); HEK293T StAR-luciferase reporter, SF-1/DAX-1 repression relief; inhibition, % at 6.8 µM;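 active = inhibition above the mean over all tested compounds plus 3 SD, cut at about 3.6% in these data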;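 note: 0% = DAX-1 cells with DMSO and 100% = cells lacking DAX-1 with DMSO; higher inhibition means more luminescence from relief of DAX-1 repression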
hcDAF12 agonist = H. contortus DAF-12 activation, primary screen. HEK293 hcDAF-12 lit1-tk-luc reporter, luminescence; 0% DMSO, 100% Δ7-dafachronic acid. activation, % at 6.8 µM. actives 1.4% (n = 370,000). AID 652067;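 active = activation above the mean of all tested compounds plus 3 SD, cut at about 5.5% in these data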;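 note: 100% = response to 3 µM Δ7-dafachronic acid high control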
ssDAF12 agonist = activates DAF-12 receptor from parasite S. stercoralis | HEK293 ssDAF-12/GRIP1 lit1-tk-luc reporter, luminescence; % of 3 µM dafachronic acid response | activation, % at 6.8 µM | actives 1% (n = 370,000);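 active = activation above the mean over all tested compounds plus 3 SD, cut at about 0.9% in these data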;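 note: 0% = DMSO-only wells and 100% = 3 µM delta7-dafachronic acid wells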
DAX1 inh-2 = inhibitors of human orphan nuclear receptor DAX1 (NR0B1); P51843; HEK293 Gal4-DAX1 luciferase reporter, luminescence; inhibition, % at 6.75 µM; actives 0.99% (n = 340,000); AID 504766;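 active = inhibition above the mean over all tested compounds plus 3 SD, cut at about 4.2% in these data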;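 note: 0% = DAX1-transfected cells with DMSO and 100% = empty-vector control cells with DMSO; inhibition shows as a rise in luminescence from relieved DAX1 repression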
Target sequence (P51843 207-470 limits assumed): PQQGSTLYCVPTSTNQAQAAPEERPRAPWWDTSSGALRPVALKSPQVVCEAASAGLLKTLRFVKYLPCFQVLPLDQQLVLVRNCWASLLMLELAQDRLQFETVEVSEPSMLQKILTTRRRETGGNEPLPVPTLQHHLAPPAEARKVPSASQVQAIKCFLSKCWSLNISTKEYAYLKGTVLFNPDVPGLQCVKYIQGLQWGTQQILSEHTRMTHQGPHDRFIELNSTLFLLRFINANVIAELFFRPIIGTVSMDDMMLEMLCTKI
hgDAF-12 ag = activates the H. glycines DAF-12 receptor ligand-binding domain; HEK293 GAL4-hgDAF12 UAS-luciferase reporter, agonist luminescence; normalized to butyrate control; activation, % at 6.8 µM; actives 1.8% (n = 370,000); AID 687014;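 active = activation above a cutoff set at the mean of all screened compounds plus 3 SD, cut at about 10% in these data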;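 note: 0% = DMSO wells and 100% = sodium butyrate wells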
GAA850 FXN act = frataxin GAA850 promoter activation; HEK293 lucGAA850 FXN promoter luciferase reporter, 24 h; percent of 10 µM SAHA response; actives 0.56% (n = 360,000); AID 540364; activation, % at 6 µM;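 active = activation above the average of all compounds screened plus 3 SD, cutoff fixed separately per campaign, cut at about 7.5% in these data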;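 note: 0% = DMSO wells and 100% = 10 µM SAHA wells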
LXRb hcDAF ctr = activates human LXR-beta, counter-screen for hcDAF-12 agonists; activation, % at 6.8 µM; shares compounds with hcDAF12 agonist; HEK293 Gal4-LXR tk-luc reporter, luminescence, 24 h; normalized: DMSO 0%, positive control 100%; AID 743027; 3,400 tested, under 10 active;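 active = mean percent activation of the reporter above a cutoff set as the average over tested compounds plus their standard deviation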
Target sequence (P55055 whole entry, looked up, the tested form may be a part): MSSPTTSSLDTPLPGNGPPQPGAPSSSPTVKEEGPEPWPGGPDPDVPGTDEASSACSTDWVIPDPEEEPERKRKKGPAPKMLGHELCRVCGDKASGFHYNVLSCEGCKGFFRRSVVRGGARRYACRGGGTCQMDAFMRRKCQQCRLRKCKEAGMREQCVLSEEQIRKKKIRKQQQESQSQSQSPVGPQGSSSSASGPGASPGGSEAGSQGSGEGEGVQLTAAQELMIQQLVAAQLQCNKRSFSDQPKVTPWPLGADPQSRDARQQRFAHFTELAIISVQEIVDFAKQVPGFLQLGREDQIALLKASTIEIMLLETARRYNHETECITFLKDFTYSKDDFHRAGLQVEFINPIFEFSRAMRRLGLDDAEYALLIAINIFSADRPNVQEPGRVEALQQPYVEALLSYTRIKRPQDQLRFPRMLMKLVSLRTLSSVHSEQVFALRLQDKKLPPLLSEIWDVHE
hcDAF12 ag = confirmation of H. contortus DAF-12 agonists. AID 743032. actives 61% (n = 3,400). shares compounds with hcDAF12 agonist. activation, % at 6.8 µM. HEK293 hcDAF-12 lit1-tk-luc reporter, luminescence; % of Δ7-dafachronic acid response;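 active = mean activation across triplicate tests above the threshold derived from the earlier primary screen, cut at about 5.5% in these data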;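 note: 0% = DMSO only wells and 100% = 3 µM Δ7-dafachronic acid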
hgDAF12 ag = confirmation of H. glycines DAF-12 agonists | shares compounds with hgDAF-12 ag | HEK293 GAL4-hgDAF12 luciferase reporter, agonist mode; percent of butyrate response | activation, % at 6.8 µM | AID 743050 | actives 80% (n = 3,300);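 active = mean activation over triplicate wells above the hit cutoff derived from the earlier primary screen, cut at about 11% in these data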;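 note: 0% = DMSO low control and 100% = 2 mM sodium butyrate high control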
LXR ag 2 = activates human LXR-beta, counter-screen for DAF-12 agonists; activation, % at 6.8 µM; HEK293 Gal4-LXR luciferase reporter, 24 h; 3,300 tested, under 10 active; shares compounds with hgDAF-12 ag;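 active = mean activation of the triplicate above a set limit carried over from the primary screen, none filed active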
* hit, by the source's call; . = no result given; ! = not active in a repeat. Compounds with a hit are over-represented: about 4.5% of the library has one in this group of screens.

SMILES	DAX1 inh-1	hcDAF12 agonist	ssDAF12 agonist	DAX1 inh-2	hgDAF-12 ag	GAA850 FXN act	LXRb hcDAF ctr	hcDAF12 ag	hgDAF12 ag	LXR ag 2
COc1ccccc1NS(=O)(=O)c1cc(C(=O)NCC(c2cccs2)N2CCOCC2)ccc1C (configuration not stated)	-0.4	1.9	-0.9	-0.1	0.3	-0.5	.	.	.	.
CCSc1cc(C)nc2c(-c3ccccc3)cnn12	4.0*	13.4*	2.4*	3.8	17.5*	7.0	1.1	10.9*	15.4*	0.8
Cc1cc(Cl)ccc1OCCCC(=O)N1CCOCC1	-0.1	0.5	-1.2	0.3	2.4	-0.5	.	.	.	.
COc1ccc(-n2nc(C(=O)NCC(=O)NCCc3ccc(OC)c(OC)c3)c3ccccc3c2=O)cc1Cl	-1.0	-1.4	-1.6	2.4	-2.1	-4.2	.	.	.	.
CCc1ccc(C2=NN(S(C)(=O)=O)C(c3cccs3)C2)cc1 (configuration not stated)	2.7	11.7*	2.6*	1.2	14.8*	2.2	1.3	6.1*	23.0*	1.1
CC(C)(C)C(=O)OC12CCCN(C1)/C(=C/c1ccc(C#N)cc1)C2 (configuration not stated)	0.2	0.8	-0.2	.	-0.8	.	.	.	.	.
CC(C)CNc1cccc2c1S(=O)(=O)N(Cc1cn(Cc3cccc(F)c3)nn1)Cc1ccccc1O2	0.4	-0.8	-0.9	.	-2.5	.	.	.	.	.
CCSc1nc2ccccc2[nH]1	-0.3	1.4	-0.8	1.7	-0.5	0.3	.	.	.	.
Cc1ccc(C)c(C(=O)Nc2nc3ccccc3[nH]2)c1	0.9	0.0	-1.0	-0.2	3.5	1.7	.	.	.	.
Cc1c(N2C(=O)/C(=C3/C(=O)N(C)c4ccccc43)SC2=S)c(=O)n(-c2ccccc2)n1C	0.7	0.7	-1.2	0.7	-2.1	1.1	.	.	.	.
Cc1ccc(NC(=O)c2onc(C)c2Cl)cc1	3.3	9.1*	0.9	2.2	18.2*	5.0	0.9	11.6*	15.5*	0.5
O=C(Nc1ccc2c(c1)OCO2)c1ccccc1	2.0	9.3*	0.5	1.3	16.1*	3.4	1.0	4.3	17.5*	0.6
Cc1cc(NC(=O)Nc2ccccc2F)ccc1Br	3.5	7.1*	0.6	2.9	20.9*	5.3	1.3	6.3*	17.7*	1.1
OC(c1ccc(F)cc1)c1nc(-c2cc3ccccc3o2)cs1 (configuration not stated)	3.9*	6.6*	1.2*	.	14.9*	2.7	0.6	4.2	14.0*	0.5
CC1=CC(C)=Nc2ccc(C)cc2N1	4.1*	5.6*	0.2	2.5	15.7*	6.9	0.0	2.6	11.6*!	0.7
Cc1ccnc(Nc2nc(-c3ccccc3)cs2)c1	1.4	7.8*	0.7	3.7	15.2*	4.5	1.6	5.9*	15.5*	1.1
CC(=O)N1CCc2cc(S(=O)(=O)NC3CCN(C(=O)C(C)(C)C)CC3)ccc21	-1.4	-0.1	-1.7	.	-2.5	.	.	.	.	.
Cc1ccc(NC(=O)C/C(N)=N/OC(=O)Nc2ccc(C)c(Cl)c2)cc1	1.7	0.8	-1.3	0.4	7.6	1.8	.	.	.	.
Cc1cc(C)nc(Nc2nc3ccccc3s2)n1	4.5*	13.8*	0.5	1.1	16.5*	5.5	1.6	15.4*	18.5*	0.9
CCC(=O)Nc1ccc2c(c1)ncn2-c1ccc(OC)cc1	1.1	-0.8	-0.9	-0.1	0.6	1.5	.	.	.	.
c1cncc(-c2noc(-c3ccc4ccccc4c3)n2)c1	2.6	8.8*	1.0*	-0.1	16.6*	1.8	1.2	5.0	18.6*	1.2
Oc1ccccc1-c1cc(-c2cccc(F)c2)n[nH]1	4.4*	21.0*	2.4*	2.7	23.6*	6.6	1.5	15.7*	27.2*	1.1
Cc1cccc(Nc2nc(-c3ccc(F)cc3)cs2)n1	2.9	13.4*	2.8*	9.3*	15.8*	6.2	1.6	9.6*	17.7*	0.9
C1CC1C(=NN=C(C1CC1)C1CC1)C1CC1	-0.6	1.2	-1.7	0.6	-4.7	-1.9	.	.	.	.
Cc1ccc(-c2nc(N/N=C/c3cccnc3)c3ccccc3n2)cc1	1.2	13.2*	2.9*	-1.9	13.8*	-0.7	1.6	12.3*	20.6*	1.1
SMILES	DAX1 inh-1	hcDAF12 agonist	ssDAF12 agonist	DAX1 inh-2	hgDAF-12 ag	GAA850 FXN act	LXRb hcDAF ctr	hcDAF12 ag	hgDAF12 ag	LXR ag 2
O=C(C[n+]1cc(Br)cc2ccccc21)c1ccc(Br)cc1	0.2	4.6	-0.9	-0.9	0.7	1.3	.	.	.	.
CCCS(=O)(=O)NCc1cn2c(C)csc2n1	3.8*	10.3*	1.1*	3.6	15.0*	5.2	0.3	3.8	6.4	0.2
C[C@@H]1CCN(C2CC2)S(=O)(=O)c2ccc(N3CCC[C@H]3C)cc2O1	-0.6	-0.7	-0.3	.	-0.1	.	.	.	.	.
C=CCN1[C@@H](C)COc2cccc(N3CCSCC3)c2S1(=O)=O	-0.4	-1.0	-1.7	.	-1.2	.	.	.	.	.
CCCCc1cc(=O)oc2cc(OC(C)C(=O)NCC3CCC(C(=O)O)CC3)c(Cl)cc12 (configuration not stated)	-0.4	-1.5	-1.3	3.7	-3.2	-1.7	.	.	.	.
CC(C)Cc1cc(C(=O)Nc2cccc(O)c2)no1	3.5	8.4*	-0.1	-4.7	18.3*	1.5	1.4	6.5*	18.6*	1.1
Cc1ccc(C(O)c2nc3ccccc3n2C(C)C)cc1 (configuration not stated)	-0.9	-0.8	-1.3	-0.6	1.9	-0.5	.	.	.	.
CC(=O)Nc1cccc(C(C)C2=CCCCC2)c1 (configuration not stated)	-0.1	-1.1	-1.2	.	3.6	.	.	.	.	.
Cn1c(O)c(N=NC(=O)c2ccccc2O)c2ccccc21	3.4	11.3*	1.6*	1.3	22.0*	6.0	1.0	12.6*	16.6*	0.8
CCOC(=O)c1c(C)oc2c1cc(O)c1ccccc12	2.6	12.6*	3.1*	3.9	16.8*	6.7	1.4	12.7*	20.0*	0.9
CC(=O)c1cccc(NC(=S)NC(=O)c2cncc(Br)c2)c1	-0.4	0.5	0.2	1.5	4.6	3.4	.	.	.	.
Cc1ccc(/C(=N/Nc2ncnc3ccccc23)C(=O)O)cc1	3.7*	16.8*	1.9*	2.8	18.3*	3.6	0.4	6.3*	12.3*	0.5
